Some of the results follow. How many sequences the whole screen found active is unknown.

Drawing on the emibetuzumab library of Makowski et al. (2022), this text covers antigen binding call for 57 variants.

B1: VH:VL chains; a variant is named by its letters at X, in order (parent)
chain 1: QVQLVQSGAEVKKPGASVKVSCKASGYTFTDYXMHWVRQAPGQGLEWMGXVNPNXXXTTYNQKFEGRVTMTTDTSTSTAYMELRSLRSDDTAVYYCARXNXLDXWGQGTTVTVSS
chain 2: DIQMTQSPSSLSASVGDRVTITCSVSSSVSSIYLHWYQQKPGKAPKLLIYSTSNLASGVPSRFSGSGSGTDFTLTISSLQPEDFATYYCQVYSGYPLTFGGGTKVEIK

Variants of B1 are the subject of this assay. Nature of the assay: yeast display scFab, FACS + sequencing. The following applies: with MET. In a few lines: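 A heavy-chain CDR mutant scFab library on yeast was enriched magnetically with HGFR-Fc-coated Protein A beads for two rounds and then by FACS after labelling with 1 nM HGFR-Fc and anti-Myc in PBSB with 1% milk for 3 h at room temperature, gating the top 50% antigen-positive cells. Antigen binding was judged positive if a sequence turned up in both antigen-positive deep-sequencing samples and negative if it turned up only in the input.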
Take DTAESSSF: the antigen binding call was “no binding”.

As to YTGTSDGV, the antigen binding call is “no binding”.

In the case of VEGGGAVV, the antigen binding call is “no binding”.

FRTKDDVY chain 1 E46K: the antigen binding call is listed as “no binding”.

On to DRAGDAAV, for which the antigen binding call was “no binding”.

As to SEARSAAV, the antigen binding call was “no binding”.

In the case of FRARSAAV, the antigen binding call is recorded as “binds”.

Turning to FREGGSGD, the antigen binding call is “no binding”.

With FRAGGSGD, the antigen binding call is recorded as “binds”.

For the variant FAAGGSGD, the antigen binding call is “no binding”.

Consider FRKGGSGD, for which the antigen binding call is given as “binds”.

As for VGETSYVD, the antigen binding call is listed as “no binding”.

As for SKAGGAGA, the antigen binding call is “binds”.

For the variant SKAKGSGV, the antigen binding call is “binds”.

Take SKAKGFGV: the antigen binding call is listed as “no binding”.

For SAAGGAGA chain 1 L45S, the antigen binding call is reported as “no binding”.

With SKAGGVGA, the antigen binding call was “no binding”.

Regarding SKKRGSGA, the antigen binding call is listed as “binds”.

Regarding SKTKSSGA, the antigen binding call is “no binding”.

With SGEEGSGA, the antigen binding call was “no binding”.

For the variant SKTRGAGV, the antigen binding call is on record as “no binding”.

For the variant SKERGDGA, the antigen binding call is listed as “no binding”.

Regarding SKRKSSGA, the antigen binding call is “no binding”.

On to SKAKGSGA, for which the antigen binding call is “binds”.

Take VAATADAV: the antigen binding call is “no binding”.

VAGTSDGA: the antigen binding call is “no binding”.

With DATGGFGV, the antigen binding call is recorded as “no binding”.

For the variant DAGEGFVA, the antigen binding call is “no binding”.

With VEEEAFAV, the antigen binding call was “no binding”.

Take VTGEDSLV: the antigen binding call is “no binding”.

On to VETGNSGA, for which the antigen binding call was “no binding”.

YRERGAAF: the antigen binding call is reported as “binds”.

For YRERGAGF, the antigen binding call was “binds”.

In the case of DRGRDDAA, the antigen binding call is “no binding”.

In the case of DAKEGDLV, the antigen binding call is given as “no binding”.

Take YREKGSLD: the antigen binding call is “binds”.

As to DATGGSLD, the antigen binding call is “no binding”.

Turning to YRTGGSLD, the antigen binding call is “binds”.

As for YRTKASLD, the antigen binding call is given as “binds”.

As for YRAKGSLD, the antigen binding call is “binds”.

Consider DTREGDVA, for which the antigen binding call was “no binding”.

In the case of STAESDGA, the antigen binding call is recorded as “no binding”.

VGEGGDAY: the antigen binding call is listed as “no binding”.

On to VAEKGFLV, for which the antigen binding call was “no binding”.

For the variant SRRETFVF, the antigen binding call was “no binding”.

Turning to DGGTNDVA, the antigen binding call was “no binding”.

Consider VAGTDAGD, for which the antigen binding call was “no binding”.

On to VKGRASGY, for which the antigen binding call is given as “no binding”.

On to FKGRGSGY, for which the antigen binding call is “binds”.

In the case of FKGRGSLY, the antigen binding call is “binds”.

Consider FKGEGSLY, for which the antigen binding call is “no binding”.

With YTRGAALA, the antigen binding call was “no binding”.

YTRGASGA: the antigen binding call was “no binding”.

Consider YKRGASVA, for which the antigen binding call was “binds”.

Take YTRGADVA: the antigen binding call is reported as “no binding”.

Regarding YKRGASLA, the antigen binding call is listed as “binds”.

With YTRGAAVA, the antigen binding call is recorded as “no binding”.
